# High-throughput results deposited in PubChem BioAssay by National Center for Advancing Translational Sciences (NCATS).
# Vif-A3F inh: Vif-A3F binding inhibition; Potency, µM (top dose mostly 46.1 µM), without a hit: at the highest dose activity, negative = active; HeLa A3F-eYFP + Vif (tagged APOBEC3F with the HIV-1 protein that degrades it), YFP fluorescence increase; 0.2% of 390,000 active; also: potency is read from the fitted curve at half-maximal effect; % of control where 0% means no effect; nearly all actives have a fitted effect of over 65% in size
#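 Fluorescence increase (Ex 488/Em 500-530) after overnight compound treatment at 37 deg C flags inhibition of Vif-driven A3F-eYFP loss in stable HeLa A3F-eYFP/Vif cells seeded overnight beforehand.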
# Giardia killer: Giardia lamblia killing; Giardia lamblia trophozoite viability; AID 540267; activity change, % at 7.66 µM, hits read low; 0.15% of 340,000 active; in the data active = activity change below about -80%; inconclusive = between about -30% and that limit;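 also: parasites exposed to compound for two days anaerobically before the ATP read; % is scaled to controls: 0 for no effect and ±100 for the full control effect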
#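 Media and compound were dispensed first, then trophozoites at 100 cells/well; plates sat 48 hrs at 37 deg C without oxygen before ATP luminescence reagent was added and read after 15-30 min at room temperature.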
# Vif-APOBEC3G blk: Vif-A3G binding inhibition; Q9HC16; HeLa A3G-eYFP + Vif (tagged APOBEC3G with the HIV-1 protein that degrades it), YFP fluorescence, overnight; Potency, µM (series often up to 46.1 µM), without a hit: at the top dose activity, negative = active, actives largely listed as inhibitors; 0.076% of 410,000 active; AID 602310; also: potency is read from the fitted curve at half-maximal effect; % is scaled to controls: 0 for no effect and ±100 for the full control effect; nearly all actives have a fitted effect of over 60% in size
# Target sequence (Q9HC16 whole entry, looked up): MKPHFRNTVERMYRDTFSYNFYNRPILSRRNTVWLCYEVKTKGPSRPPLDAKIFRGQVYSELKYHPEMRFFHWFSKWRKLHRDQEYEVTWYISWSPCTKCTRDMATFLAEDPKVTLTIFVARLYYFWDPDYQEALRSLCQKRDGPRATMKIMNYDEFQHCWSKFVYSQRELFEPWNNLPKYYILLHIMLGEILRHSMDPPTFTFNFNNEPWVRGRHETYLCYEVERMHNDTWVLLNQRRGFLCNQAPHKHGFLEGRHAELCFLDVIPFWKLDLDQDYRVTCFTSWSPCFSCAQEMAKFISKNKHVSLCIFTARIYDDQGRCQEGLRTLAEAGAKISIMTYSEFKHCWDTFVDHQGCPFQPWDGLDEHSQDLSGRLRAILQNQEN
#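 HeLa cells stably expressing Vif and C-terminally eYFP-tagged A3G, seeded overnight at 37 deg C, then exposed to compound by pintool overnight at 37 deg C. Rise in yellow fluorescence (Ex 488/Em 500-530, Acumen) marks blocked Vif-driven A3G degradation.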
# IL-1B inflam inh: inflammasome signaling inhibition, IL-1 beta readout. THP-1 LPS/ATP IL-1B secretion, AlphaLISA, 16 h; hits give low values. activity change, % at 57.5 µM. 4.7% of 360,000 active. AID 743279; in the data active = activity change below about -50%; inconclusive = mostly about -30% to -49%; also: % is scaled to controls: 0 for no effect and ±100 for the full control effect
#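 Secreted IL-1B measured by AlphaLISA bead assay after 16 h compound exposure of THP-1 cells; compounds (final up to 57.5 uM) added 1 h before LPS (250 ng/mL) and ATP (1.25 mM) stimulation; lower signal means less secretion.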
# MCF10A rerep: induces DNA re-replication in MCF 10a normal breast cells; MCF 10A DNA re-replication, Hoechst nuclear intensity, 48 h; Potency, µM (top dose mostly 46.1 µM), for the others: top-dose activity, positive = re-replication, hits mostly activators; 2.9% of 350,000 active; AID 624296; also: potency is read from the fitted curve at half-maximal effect; % of control where 0% means no effect; nearly all actives have a fitted effect of over 50% in size
# SW480 rerep: DNA re-replication induction in SW480 cells. SW480 DNA re-replication, Hoechst DNA content imaging, 48 h. Potency, µM (highest dose often 46.1 µM), inactives show at the top dose re-replication activation, hits mostly activators. 1.8% of 340,000 active. AID 624297; also: potency is read from the fitted curve at half-maximal effect; % of control where 0% means no effect; nearly all actives have a fitted effect of over 55% in size
#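 Image-based read-out: total Hoechst fluorescence of nuclei (405 nm excitation, 500-530 nm emission), with hits raising the fraction of high-intensity nuclei. SW480 colon cells incubated 48 hr with compounds at 37 C.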
# * hit, by the source's call; ? = inconclusive; nt = no result shown; ! = not active in a repeat. The list is not random: actives were taken first. Their share in the collection is about 6.9%. Unless noted, calls follow the shape of the dose curve; as a rule, active = well fitted curve in the direction sought with a large enough effect; inconclusive = small, poorly fitted or top-dose-only effect, or another doubt; inactive = no such curve, though single readings can be large; an effect the other way counts as inactive or inconclusive.
SMILES,Vif-A3F inh,Giardia killer,Vif-APOBEC3G blk,IL-1B inflam inh,MCF10A rerep,SW480 rerep
CCOC(=O)C1(Cc2cccc(OC)c2)CCN(Cc2ccc(C)s2)CC1,-16%,-5,0%,-118*,?,-1%
Clc1ccc(CNCCCSc2ncccn2)cc1,2%,5,3%,-16,-1%,-6%
CC(=O)Nc1ccc(CNc2nc(NCC3CC3)nc3ccsc23)cc1,nt,nt,-10%,-105*,nt,nt
Nc1nc(Br)c2c(F)cccc2c1-c1ccc(Cl)cc1,-21%,16,0%,-8,7.3µM*,21µM*
CCc1cccc2c(C(=O)CN3C(=O)NC4(CCCCCC4)C3=O)c[nH]c12,-13%,11,-10%,-2,?,9%
Cc1ccccc1CN1CCN(C(=O)c2cc(-c3ccncc3)nc3ccccc23)CC1,3%,-10,-10%,0,23%,1%
Cn1c(SCC(=O)c2ccc(F)cc2)nnc1-c1ccccc1Br,-5%,nt,3%,nt,nt,nt
O=c1c2ccccc2sn1-c1nccs1,-12%,-12,-11%,-105*,16µM*,?
O=C(Cc1ccc(Cl)cc1)Oc1cccc2cccnc12,4%,14,?,-100*,?,?
COc1ccc(C2Nc3ccccc3C(=O)N2Cc2ccco2)cc1COc1c(C)cccc1C (configuration not stated),nt,17,-21%,nt,nt,nt
COC(=O)CS(=O)(=O)c1nc2ccccc2nc1N1CCCCC1,-4%,nt,-20%,nt,nt,nt
c1ccc(N2CCCCC2)c(Nc2nc3ccccc3n3cnnc23)c1,3%,5,-1%,58,12µM*,-76%
O=C(Cn1cnc2c(oc3ccccc32)c1=O)Nc1ccccc1C(F)(F)F,-11%,nt,-8%,nt,nt,nt
COc1ccc(/C=C2\Sc3ccc(C(=O)NCC4CCCO4)cc3N(C)C2=O)cc1 (configuration not stated),1%,-3,0%,7,23µM*,23µM*
Cc1sc(NC(=O)c2ccco2)c(CN2CCN(c3ccccn3)CC2)c1C,5%,-14,0%,-73*,?,11%
CCCCNc1nc(Nc2ccc(C)c(Cl)c2)c2cnn(C)c2n1,4%,3,3%,-66*,?,?
O=C(NN=Cc1c(F)c(F)c(F)c(F)c1F)c1ccc(NS(=O)(=O)c2cccs2)cc1,0%,1,-3%,-99*,25%,-6%
CC(=O)c1c(C)oc2ccc(N(C(C)=O)S(=O)(=O)c3ccc(Cl)c([N+](=O)[O-])c3)cc12,0%,-27,-5%,-117*,1.8µM*,?
CC(C)(C)NC(=O)COC(=O)CNC(=O)C1CCCCC1,nt,17,-2%,nt,nt,nt
Cc1c(C(=O)Nc2ccc3oc(-c4cccnc4)nc3c2)oc2ccccc12,?,-6,?,13,?,21µM*
CN1CCN(CC(O)(c2ccc(Cl)cc2)c2ccc(Cl)cc2)CC1,11%,7,5%,-85*,-1%,28%
Cc1[nH]nc(N=CC2=C(O)CC(C)(C)CC2=O)c1-c1ccc(Cl)cc1,5%,3,0%,-7,18µM*!,?
CCOc1ccccc1CNCc1c(C(=O)O)n(Cc2ccc(F)cc2)c2cc(C)ccc12,-15%,nt,-1%,nt,nt,nt
COc1ccccc1CNC(=O)c1cc2cc3ccc(Cl)cc3nc2o1,-8%,nt,5%,nt,nt,nt
CCOC(=O)c1c(C)[nH]c(C2=NNC(=Nc3cccc(Cl)c3)SC2)c1C,nt,nt,nt,nt,6.5µM*,21µM*
SMILES,Vif-A3F inh,Giardia killer,Vif-APOBEC3G blk,IL-1B inflam inh,MCF10A rerep,SW480 rerep
N#Cc1c(NC(=O)CSc2nnc(-c3ccccc3)o2)sc2c1CCCC2,0%,12,1%,-8,5.8µM*,9%
O=C(NCc1ccccc1)c1ccc2c(=O)[nH]c3c(C(=O)NCC4CCCO4)sc(=S)n3c2c1 (configuration not stated),9%,-6,-1%,25,-10%,-14%
Cc1ccc(C(=O)Nc2nnc(CC(=O)N/N=C/c3ccncc3)s2)cc1,-15%,-19,0%,-4,0%,21µM*
Clc1ccc(CSc2ccc(-c3cccnc3)nn2)cc1,22%,-6,-1%,-11,12%,13%
O=C(CC(C(=O)O)P(=O)(c1ccccc1)c1ccccc1)c1ccccc1 (configuration not stated),0%,5,5%,-50*,-7%,2%
COc1ccc(CCNC(=O)C2COc3ccccc3C2)cc1OC (configuration not stated),1%,nt,-8%,nt,nt,nt
COc1ccc([C@H]2C[C@H](O)[C@@H](n3cc(C4CC4)nn3)CN2CC2CCCCC2)cc1,5%,nt,-3%,-8,nt,nt
CC(NC(=O)Nc1cccc(Cl)c1)C(c1cccs1)N1CCCC1 (configuration not stated),-12%,-1,-5%,-54*,13%,?
CCCCCc1cc(=O)oc2c(C(CCN3CCCC(C)C3)c3ccc4c(c3)OCO4)c(OC)cc(OC)c12 (configuration not stated),0%,-14,2%,-54*,-1%,3%
Cc1ccc(C)c(N2CCN(C(=O)Cn3c(-c4cccs4)cc4ccccc43)CC2)c1,-1%,nt,-2%,nt,nt,nt
COc1ccc(NC(=S)NC(NC(=O)CCl)C(Cl)(Cl)Cl)c([N+](=O)[O-])c1 (configuration not stated),-1%,5,-26%,-50*,18%,?
CN(C)c1ccc(/C=C/c2cccc3ccccc23)cc1,nt,nt,-21%,nt,nt,nt
COc1cc(C(=O)OCc2ccc(C)cc2)cc(NC(=O)c2cccs2)c1OC,-16%,7,-7%,0,23µM*,?
Cc1ccccc1NS(=O)(=O)c1ccc(C(=O)NCC2(N3CCOCC3)CCCCC2)cc1,-3%,?,-2%,-4,-1%,-13%
CCN(CC)c1ccc(S(=O)(=O)N(CC)CC)cc1NC(=O)C1CCCC1,1%,11,2%,-4,-15%,4%
O=C(NCCc1ccco1)c1cc(COc2cccc(C(F)(F)F)c2)on1,-2%,?,-9%,-83*,?,20%
O=C(Cn1c(=O)c2cccn2c2ccc(F)cc21)N1CCN(c2ccccc2)CC1,3%,nt,-1%,nt,nt,nt
COc1ccccc1NC(=O)c1cc(=O)c2ccc(C)c(C)c2o1,0%,nt,-1%,nt,nt,nt
C[C@@H]1C(c2ccc(F)cc2)=NN(c2ccccc2)[C@H]1C(=O)N1CCOC1=O,-4%,36,-12%,-15,?,3%
Cc1ccc(-n2c(=O)c3c(cnn3C)n(CC(=O)Nc3cccc(C)c3)c2=O)cc1,6%,nt,-1%,nt,nt,nt
